This note sets out measurements from PubChem BioAssay (Tox21).

The nature of test [1]: qHTS assay to identify small molecule antagonists of the thyroid receptor (TR) signaling pathway - cell viability counter screen (AID 743064). Note: nearly all actives have a fitted effect of over 50% in size. In a few lines: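 GH3.TRE-Luc cells, 4 h pre-plating; cpd + T3 1 nM final; 37 °C 23.5 h; CellTiter-Fluor 30 min; fluorescence read.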
(In general: In qHTS, concentration-response curves come from the screen itself.)

Test [2] in a line: qHTS assay to identify small molecule antagonists of the thyroid receptor (TR) signaling pathway (AID 743065). Note: series mostly up to about 70 µM; nearly all actives have a fitted effect of over 55% in size. A digest of the protocol:
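GH3.TRE-Luc rat pituitary cells (two TREs driving luciferase) were dosed with compound, then stimulated with 1 nM T3 (final) for 23.5 h at 37 C. ONE-Glo luminescence was the read-out, with CellTiter-Fluor fluorescence as the cytotoxicity counter-screen.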

In test [3] the test system is thyroid hormone receptor (rat, GH3 cells). The experiment in a line: qHTS assay to identify small molecule agonists of the thyroid receptor (TR) signaling pathway (AID 743066; calls by dose curve).
The target in test [4] is Estrogen receptor (Homo sapiens) (UniProt P03372). Put plainly: qHTS assay to identify small molecule antagonists of the estrogen receptor alpha (ER-alpha) signaling pathway (AID 743069; active = well fitted curve in the direction sought with a large enough effect in the signal ratio in the repeat runs, not every such curve was filed as active; inconclusive = weak or mixed curves, or effect the other way; inactive = no such curve, though single readings can be large or run the other way; the % refers to the signal ratio). In a few lines:
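HEK293 ER-alpha-UAS-bla GripTite cells, held overnight in 2% charcoal-stripped FBS, 5,000 cells/well, preincubated 4 h, then compound plus 17beta-estradiol for 18 h at 37C. Beta-lactamase read by LiveBLAzer B/G FRET substrate, 2 h at room temperature.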

Test [5] is described as follows: qHTS assay to identify small molecule antagonists of the estrogen receptor alpha (ER-alpha) signaling pathway - cell viability counter screen (AID 743074; calls by dose curve;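 note: HEK293 cells carrying ER-alpha-UAS-bla reporter stimulated with 17beta-estradiol; nearly all actives have a fitted effect of over 45% in size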; note: potency is the fitted concentration of half-maximal effect).
Test [6] addresses Estrogen receptor (Homo sapiens) (UniProt P03372). The experiment in a line: qHTS assay to identify small molecule agonists of the estrogen receptor alpha (ER-alpha) signaling pathway (AID 743075; calls by dose curve; note: potency is the fitted concentration of half-maximal effect).
Test [7] has the same target. Put plainly: qHTS assay to identify small molecule agonists of the estrogen receptor alpha (ER-alpha) signaling pathway using the BG1 cell line (AID 743079). Note: nearly all actives have a fitted effect of over 20% in size. Note: potency is the fitted concentration of half-maximal effect.
A short description of test [8]: qHTS assay to identify small molecule antagonists of the estrogen receptor alpha (ER-alpha) signaling pathway using the BG1 cell line (AID 743080; calls by dose curve;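 note: BG1 cells stimulated with 17beta-estradiol alongside compound; nearly all actives have a fitted effect of over 25% in size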; note: potency is the fitted concentration of half-maximal effect). A digest of the protocol: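 BG1-Luc-4E2 cells (endogenous full-length ER-alpha, 4xERE luciferase) hormone-starved 5 days in charcoal-stripped FBS, plated 4,000/well for 24 h, then compound plus 17beta-estradiol for 21.5 h at 37 C; ONE-Glo luminescence read.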

Test [9] can be described thus: qHTS assay to identify small molecule antagonists of the estrogen receptor alpha (ER-alpha) signaling pathway using the BG1 cell line - cell viability counter screen (AID 743081).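 Note: compound given together with 17beta-estradiol as the ER stimulus; series mostly up to about 70 µM; nearly all actives have a fitted effect of over 45% in size.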
For test [10], the target named is Aromatase (Homo sapiens) (UniProt P11511). The experiment in a line: qHTS assay to identify aromatase inhibitors (AID 743083). Note: series mostly up to about 70 µM; nearly all actives have a fitted effect of over 55% in size.
Sequence of Aromatase (Homo sapiens) (P11511 whole entry, looked up): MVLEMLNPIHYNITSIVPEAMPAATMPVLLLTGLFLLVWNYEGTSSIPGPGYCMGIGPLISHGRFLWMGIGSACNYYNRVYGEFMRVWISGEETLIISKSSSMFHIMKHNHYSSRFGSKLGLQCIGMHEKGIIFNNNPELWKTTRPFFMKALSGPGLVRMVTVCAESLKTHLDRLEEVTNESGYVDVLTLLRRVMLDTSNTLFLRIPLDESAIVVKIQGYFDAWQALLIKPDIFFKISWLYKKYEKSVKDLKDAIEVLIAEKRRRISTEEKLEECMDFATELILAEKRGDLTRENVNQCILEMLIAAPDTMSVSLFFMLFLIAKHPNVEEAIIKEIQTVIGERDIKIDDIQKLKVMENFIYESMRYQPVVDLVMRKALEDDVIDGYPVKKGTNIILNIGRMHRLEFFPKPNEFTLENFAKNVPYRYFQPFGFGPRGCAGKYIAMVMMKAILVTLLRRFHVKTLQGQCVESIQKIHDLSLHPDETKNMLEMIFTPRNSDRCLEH

“And” between values parts separate entries of the source, which are not always exact repeats. Equal entries are not always repeated. More than one record can exist for a structure, and the calls need not agree. The source made the active and inactive calls. Unless noted, calls come from the whole dose curve; as a rule, active = well fitted curve in the direction sought with a large enough effect in the repeat runs; inconclusive = weak or mixed curves; inactive = no such curve, though single readings can be large; an effect the other way counts as inactive or inconclusive.

Sequence of Estrogen receptor (Homo sapiens) (P03372 whole entry, looked up): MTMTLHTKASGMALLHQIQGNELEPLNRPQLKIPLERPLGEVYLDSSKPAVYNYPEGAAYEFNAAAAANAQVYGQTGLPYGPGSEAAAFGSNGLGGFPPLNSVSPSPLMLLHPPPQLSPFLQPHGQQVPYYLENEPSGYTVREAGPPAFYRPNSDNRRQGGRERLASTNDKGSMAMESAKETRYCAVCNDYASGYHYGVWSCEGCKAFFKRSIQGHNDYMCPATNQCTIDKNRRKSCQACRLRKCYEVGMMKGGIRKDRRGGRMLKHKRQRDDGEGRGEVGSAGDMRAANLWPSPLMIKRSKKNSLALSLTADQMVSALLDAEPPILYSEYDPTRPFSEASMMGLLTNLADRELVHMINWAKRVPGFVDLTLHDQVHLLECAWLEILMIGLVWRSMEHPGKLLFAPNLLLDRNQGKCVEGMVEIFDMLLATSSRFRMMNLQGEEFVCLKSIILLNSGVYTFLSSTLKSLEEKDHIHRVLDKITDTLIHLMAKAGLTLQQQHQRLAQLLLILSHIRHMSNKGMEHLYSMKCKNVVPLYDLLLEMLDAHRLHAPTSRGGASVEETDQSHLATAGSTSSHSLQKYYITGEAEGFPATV

As to `Cc1cc(-c2cc(C)c(N)c(C)c2)cc(C)c1N`, the Potency entry in test [1], in [2], in [4], in test [5], in [6] and in test [7] was “inactive” in each case. In addition, the Potency result in [8] and in test [10] was “inactive” each time. For the same compound, the outcome in test [3] and in test [9] was inactive.

Take `BrCCBr`: the Potency result in test [1], in [2], in test [4], in test [5], in test [6] and in [7] was “inactive” each time. In addition, the Potency result in test [8] and in test [10] was “inactive” throughout. Besides, the result in [3] and in [9] was inactive.

For the compound `O=S(=O)(c1ccc(O)cc1)c1ccc(O)cc1`, the Potency entry in test [1], in test [2], in test [4], in [5], in test [8] and in test [10] was “inactive” in each case. Further, the call in test [3] and in test [9] was inactive. Besides, the Potency in test [6] was 15.6 µM [inconclusive] (active) and 24.5 µM [inconclusive] (active); in [7] it was 3.88 µM (active) and 1.93 µM (active).

Regarding `Cc1ccccc1O`, the Potency result in [1], in [2], in test [4], in test [5], in test [6] and in test [7] was “inactive” in each case. Moreover, the Potency entry in [8] and in [10] was “inactive” each time. The result in test [3] and in [9] was inactive.

For `CCOP(OCC)OCC`, the Potency entry in test [1], in test [2], in test [4], in test [5], in test [6] and in test [7] was “inactive” each time. Besides, the Potency entry in [8] and in test [10] was “inactive” each time. Besides, the result in test [3] and in test [9] was inactive.

As to `O=NN1CCCC1`, the Potency result in test [1], in [2], in [4], in test [5], in [6] and in test [7] was “inactive” throughout. Moreover, the Potency result in test [8] and in test [10] was “inactive” in each case. Further, the compound was called inactive in [3] and in test [9].

For `CCC[CH2][Sn]([Cl])([Cl])[Cl]`, the Potency entry in test [1], in test [2], in [4], in test [5], in test [6] and in [7] was “inactive” in each case. The Potency entry in test [8] and in [10] was “inactive” in each case. For the same compound, the result in test [3] and in test [9] was inactive.

For the compound `c1ccc(OP(Oc2ccccc2)Oc2ccccc2)cc1`, the Potency entry in test [1], in test [2], in test [4], in test [5], in [6] and in [7] was “inactive” throughout. In addition, the Potency result in test [8] and in [10] was “inactive” throughout. The call in test [3] and in test [9] was inactive.

As to `CC(C)=C[C@@H]1[C@@H](C(=O)OCc2coc(Cc3ccccc3)c2)C1(C)C`, the Potency entry in test [1], in [2], in test [4], in test [5], in [6] and in [7] was “inactive” throughout. Besides, the Potency result in [8] and in [10] was “inactive” in each case. For the same compound, the compound was classed as inactive in test [3] and in test [9].

As to `[N-]=[N+]=[N-]`, the Potency entry in test [1], in test [2], in test [4], in test [5], in test [6] and in test [7] was “inactive” throughout. Moreover, the Potency result in test [10] is “inactive”. The call in test [3] and in test [9] was inactive. In addition, the Potency entry in test [8] was “inactive and 68.6 µM (active)”.

As to `CNC(=O)Oc1ccccc1OC(C)C`, the Potency entry in test [1], in test [2], in test [4], in test [5], in [6] and in test [7] was “inactive” in each case. Also, the Potency result in [8] and in [10] was “inactive” each time. For the same compound, the compound was classed as inactive in test [3] and in [9].

Consider `CCCCN(CC)C(=O)SCCC`, for which the Potency result in test [1], in test [2], in test [4], in test [5], in test [6] and in [7] was “inactive” each time. Moreover, the Potency entry in test [8] and in [10] was “inactive” throughout. The compound was called inactive in test [3] and in test [9].

Turning to `CC(C)N1C(=O)c2ccccc2NS1(=O)=O`, the Potency entry in test [1], in [2], in test [4], in [5], in test [6] and in test [7] was “inactive” throughout. Moreover, the Potency entry in test [8] and in [10] was “inactive” in each case. For the same compound, the call in test [3] and in test [9] was inactive.

On to `C#CCN(C)[C@H](C)Cc1ccccc1`, for which the Potency result in test [1], in test [2], in test [4], in test [5], in [6] and in test [7] was “inactive” throughout. Further, the Potency result in test [8] and in test [10] was “inactive” throughout. The compound was called inactive in [3] and in [9].

Turning to `CN(N=O)c1ccccc1`, the Potency entry in test [1], in test [2], in test [4], in test [5], in [6] and in [7] was “inactive” throughout. The Potency result in test [8] and in [10] was “inactive” throughout. The outcome in test [3] and in test [9] was inactive.

Take `Nc1ccccc1C(=O)O`: the Potency entry in test [1], in test [2], in test [4], in test [5], in test [6] and in [7] was “inactive” each time. In addition, the Potency result in [8] and in test [10] was “inactive” throughout. For the same compound, the call in test [3] and in test [9] was inactive.

As to `O=c1n(Cl)c(=O)n(Cl)c(=O)n1Cl`, the Potency entry in [1], in [2], in test [4], in [5], in [6] and in test [7] was “inactive” in each case. Further, the Potency result in test [8] and in test [10] was “inactive” in each case. Moreover, the outcome in test [3] and in test [9] was inactive.

As for `c1cc2c3c(cccc3c1)CC2`, the Potency entry in test [1], in test [2], in test [4], in test [5], in test [6] and in test [7] was “inactive” throughout. Besides, the Potency result in [8] and in [10] was “inactive” throughout. Moreover, the call in test [3] and in [9] was inactive.

On to `C1CN2CCN1CC2`, for which the Potency result in [1], in test [2], in [4], in [6], in test [7] and in [8] was “inactive” in each case. For the same compound, the Potency result in test [10] was “inactive”. Also, the outcome in test [3] and in [9] was inactive. Moreover, in [5], the Potency entry was “inactive and 4.36 µM (active)”.

Regarding `O=C1CCCN1`, the Potency result in test [1], in [2], in [4], in test [5], in test [6] and in test [8] was “inactive” in each case. Further, the Potency result in test [10] was “inactive”. Further, the result in test [3] and in test [9] was inactive. Besides, the Potency entry in test [7] was “inactive and 48.6 µM (active)”.

In the case of `O=c1[nH]c2ccccc2c(=O)o1`, the Potency entry in [1], in test [2], in [4], in test [5], in test [6] and in test [7] was “inactive” in each case. Besides, the Potency entry in test [8] and in test [10] was “inactive” in each case. Further, the outcome in [3] and in [9] was inactive.

Turning to `Clc1ccc(Cl)cc1`, the Potency entry in test [1], in test [2], in [4], in test [5], in [6] and in test [7] was “inactive” throughout. Besides, the Potency result in [8] and in test [10] was “inactive” in each case. Also, the compound was called inactive in [3] and in test [9].

Regarding `CC(Oc1ccc(Cl)cc1Cl)C(=O)O` (stereo not given), the Potency result in test [1], in [2], in [4], in [5], in [6] and in [7] was “inactive” throughout. Also, the Potency result in test [8] and in test [10] was “inactive” in each case. Moreover, the compound was classed as inactive in test [3] and in test [9].
